proKLK7 act – activators of human kallikrein-7 zymogen; 370,000 tested, 0.9% active; purified proKLK7, EDANS-DABCYL substrate fluorescence; 100% is mature enzyme control, 0% vehicle; AID 652039; activation, % at 7 µM;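 active = activation above the mean of all tested compounds plus 3 SD, computed per campaign excluding outliers beyond control limits, cut at about 13% in these data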
Target sequence (P49862 whole entry, looked up): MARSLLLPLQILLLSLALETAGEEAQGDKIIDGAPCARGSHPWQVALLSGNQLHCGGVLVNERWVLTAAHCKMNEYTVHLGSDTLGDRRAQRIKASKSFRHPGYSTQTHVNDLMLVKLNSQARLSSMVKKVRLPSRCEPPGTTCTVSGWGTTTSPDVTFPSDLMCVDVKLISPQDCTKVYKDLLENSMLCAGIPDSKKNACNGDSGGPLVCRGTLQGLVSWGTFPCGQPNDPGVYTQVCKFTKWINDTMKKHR
PG9 binder – binds the HIV-1 gp120 antibody PG9; inhibition, % at 6.7 µM; 360,000 tested, 0.43% active; AID 624416; TR-FRET gp120-PG9 antibody binding; in the data active = inhibition above about 8.5%
PP1 inh – PP1-alpha (human) inhibition in PP5 counter-screen; inhibition, % at 6.7 µM; P62136; purified PP1alpha, OMFP fluorescence; 320,000 tested, 0.9% active;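 active = inhibition above the mean inhibition of all tested compounds plus 3 SD, computed separately for each screening campaign, cut at about 15% in these data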
NR1D1 modulator – Rev-erb alpha (human) modulation; P20393; Rev-erbα–FITC-DNA binding, fluorescence polarization, 90 min; activity, % at 10 µM; 370,000 tested, 0.79% active; AID 1259318;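 active = activity above about 14%, limit read from the data; passing the limit was not always enough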
PP5 primary – blocks human protein phosphatase 5 activity. inhibition, % at 6.7 µM. purified PP5c, OMFP substrate fluorescence. 320,000 tested, 0.18% active;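 active = inhibition above the campaign's mean inhibition across all tested compounds plus 3 SD, cut at about 9.5% in these data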
GASC-1 inh – blocks human GASC-1 demethylase activity; AID 2099; 330,000 tested, 0.069% active; inhibition, % at 2.35 µM; GST-JMJD2C(1-420) H3K9me3 demethylation, DELFIA europium;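 active = more than half of a compound's replicate wells show inhibition beyond 50%, single wells judged on their own value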;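 also: signal counts dimethyl H3K9 product captured on neutravidin plate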
Target sequence (Q9H3R0 1-420 limits assumed): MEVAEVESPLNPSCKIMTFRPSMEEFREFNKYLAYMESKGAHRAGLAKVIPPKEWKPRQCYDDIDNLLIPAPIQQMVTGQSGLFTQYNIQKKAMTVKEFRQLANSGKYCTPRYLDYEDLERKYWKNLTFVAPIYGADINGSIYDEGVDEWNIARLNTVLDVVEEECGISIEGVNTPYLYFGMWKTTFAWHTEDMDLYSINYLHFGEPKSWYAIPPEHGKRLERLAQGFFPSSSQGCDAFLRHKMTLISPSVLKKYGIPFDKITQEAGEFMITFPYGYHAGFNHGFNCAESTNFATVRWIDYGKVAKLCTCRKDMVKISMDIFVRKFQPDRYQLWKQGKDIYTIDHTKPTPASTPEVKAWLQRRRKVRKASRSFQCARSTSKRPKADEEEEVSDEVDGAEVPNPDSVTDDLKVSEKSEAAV
NR1D1 mod conf – Rev-erb alpha (human) modulation, hit confirmation. shares compounds with NR1D1 modulator. Rev-erb alpha FITC-DNA binding, fluorescence polarization, 90 min. activation, % at 25 µM. 3,000 tested, 61% active;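 active = activation at or above a set limit, or at least 3 SD above the negative control mean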
RORg counter – counter-screen for Rev-erb alpha modulators: RORgamma DNA binding; shares compounds with NR1D1 modulator; purified RORgamma protein-FITC-DNA binding, fluorescence polarization; IC50, µM; 910 tested, 8% active; AID 1259320;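 active = Compounds whose fitted half-maximal concentration for disrupting protein-DNA binding is below 10 micromolar; the record names Rev-erb in its text, so the target is in doubt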
Large screens that a line does not name were inactive (follow-up assays come after a bar, where shown). Hits are enriched below; roughly 2.8% of the tested compounds scored in any of these assays.

COc1ccc2nc(SCc3cccnc3)c(C#N)cc2c1	NR1D1 modulator 86 | NR1D1 mod conf 56 | RORg counter inactive
CCCCN(CCCC)Cc1cc(=O)oc2cc(C)cc(C)c12	NR1D1 modulator 19 (no result: PP1 inh, PP5 primary, GASC-1 inh) | NR1D1 mod conf inactive
COc1ccc(OC)c(NC(=O)c2[nH]c(C)c(C(C)=O)c2C)c1	NR1D1 modulator 31.5 | NR1D1 mod conf 22.0
COC(CNC(=O)c1ccc2c(=O)n(Cc3ccc(Cl)cc3)c(=S)[nH]c2c1)OC	NR1D1 modulator 28.6 (no result: PP1 inh, PP5 primary) | NR1D1 mod conf inactive
COc1ccc(/C=C2\SC(=O)N(CCC(=O)Nc3ccccc3)C2=O)cc1OC	NR1D1 modulator 32 | NR1D1 mod conf 34 | RORg counter inactive
C[C@H]1COc2cc(Br)ccc2S(=O)(=O)N1Cc1cn(Cc2ccc(Br)cc2)nn1	none (no result: PG9 binder, PP1 inh, PP5 primary, GASC-1 inh)
CC(C)(C)c1ccc(C(=O)c2c[nH]c(C(=O)NCc3cccs3)c2)cc1	NR1D1 modulator 96 | NR1D1 mod conf 94 | RORg counter inactive
COC(=O)[C@H]1C[C@@]2(n3ccc4ccccc43)c3ccccc3N(S(=O)(=O)c3ccccc3)[C@H]2N1	none (no result: PG9 binder, PP1 inh, PP5 primary, GASC-1 inh)
Oc1ccc(-c2nn[nH]n2)c2cccnc12	none (no result: proKLK7 act, PG9 binder, PP1 inh, PP5 primary, GASC-1 inh)
C=CCN(CC#Cc1ccccn1)Cc1ccc(OC)cc1OC	none (no result: PG9 binder, PP1 inh, PP5 primary, GASC-1 inh)
Cc1ccc(C(=O)C2=C(O)C(=O)N(Cc3ccco3)C2c2ccc(N(C)C)cc2)o1 (centres undefined)	none
CC1CC(C)CN(S(=O)(=O)c2ccc3c(c2)n(C)c(=O)c(=O)n3C)C1 (centres undefined)	NR1D1 modulator 65.8 | NR1D1 mod conf inactive
Cc1c(C(=O)Nc2ccncc2)sc2nc(-c3ccc(F)cc3)cn12	NR1D1 modulator 39.0 | NR1D1 mod conf 37.5 | RORg counter inactive
COC(=O)c1sc(NC(=O)C(C)C)c(C(=O)OC)c1C	NR1D1 modulator 21.6 | NR1D1 mod conf inactive
c1ccc(-c2nc3ccccc3c3nc4ccccc4n23)cc1	NR1D1 modulator 21.8 | NR1D1 mod conf inactive
COc1ccc(OC)c2c1C(=O)C(Cl)=C(Cl)C2=O	none
COc1ccc(N/C=C2\C(=O)c3c(sc(C)c3C)N(C)S2(=O)=O)cc1	NR1D1 modulator 78 | NR1D1 mod conf inactive
CCOc1ncccc1C(=O)Nc1cc(S(=O)(=O)N2CCCCC2)ccc1Cl	NR1D1 modulator 22.6 | NR1D1 mod conf 10.7
CC(C)(C)NC(=O)c1cc2c(ccc3ccccc32)oc1=O	NR1D1 modulator 37 | NR1D1 mod conf 25
Cc1cc(NC(=O)CSc2nc(-c3cccs3)nc3ccccc23)no1	NR1D1 modulator 28 (no result: GASC-1 inh) | NR1D1 mod conf 19
O=C(OCc1cn(Cc2cccc(Cl)c2)nn1)N1CCOCC1	none (no result: PG9 binder, PP1 inh, PP5 primary, GASC-1 inh)
Cc1c(C(=O)Nc2ccc(Cl)cc2)c2ccccn2c1C(=O)c1ccc([N+](=O)[O-])cc1	none
CCCN=C(C)c1c(-c2ccccc2)[nH]n(-c2nc3ccccc3s2)c1=O	NR1D1 modulator 58 | NR1D1 mod conf 40 | RORg counter 8.5
COc1ccc(-c2cc(-c3nnc(SCC(=O)Nc4ccc(OCc5ccccc5)cc4)n3N)[nH]n2)cc1	none (no result: PG9 binder, PP1 inh, PP5 primary, GASC-1 inh)
COc1ccc(Cl)cc1C(=O)Nc1ccc(Br)c(C)n1	NR1D1 modulator 28 | NR1D1 mod conf inactive
Oc1[nH]c2ccccc2c1N=Nc1ccccc1	none
CCn1c(=O)n(CC(=O)N2CCC(C)CC2)c(=O)c2ccccc21	none (no result: PG9 binder, PP1 inh, PP5 primary, GASC-1 inh)
COc1cccc(-c2c(C#N)c(SC)nc3cc(C)nn23)c1	NR1D1 modulator 39 | NR1D1 mod conf inactive
Cc1cc2oc(=O)cc(COC(=O)c3n[nH]c4ccccc34)c2cc1C	NR1D1 modulator 22.7 | NR1D1 mod conf inactive
Cc1ccc(NC(=O)CSc2nnc3c(n2)[nH]c2ccccc23)cc1	none
COC(=O)COc1ccccc1C(N)=O	none
CN(C(=O)COC(=O)C1CCN(S(=O)(=O)c2ccc3c(c2)OCCO3)CC1)c1ccccc1	none
COC(=O)[C@H]1Cc2c([nH]c3ccccc23)[C@H](c2ccccc2)N1	none
CC(=O)c1c(N2CCOCC2)nc2ccc(Cl)cc2c1-c1ccccc1	NR1D1 modulator 30.5 | NR1D1 mod conf 28.3
O=S1(=O)c2ccc(N3CCSCC3)cc2Oc2ccccc2CN1Cc1cn(Cc2cccc(C(F)(F)F)c2)nn1	NR1D1 modulator 17.7 (no result: PG9 binder, PP1 inh, PP5 primary, GASC-1 inh) | NR1D1 mod conf inactive
COC(=O)[C@]12CCCCC=C1N(Cc1ccc(OC)cc1)C(=O)[C@@H]2CC(=O)NCCCCc1ccccc1	none (no result: PG9 binder, PP1 inh, PP5 primary, GASC-1 inh)
NS(=O)(=O)c1ccc(N/N=C/c2cn(-c3ccccc3)nc2-c2cccs2)cc1	none
CCOc1ccc(NC(=O)CSc2nc(C3CC3)nc3ccccc23)cc1	NR1D1 modulator 129.3 | NR1D1 mod conf 59.3 | RORg counter inactive
C[C@@H](NC(=O)c1ccc(C#Cc2cccc(F)c2)cn1)C(C)(C)O	none (no result: PG9 binder, PP1 inh, PP5 primary, GASC-1 inh)
COC(=O)c1c(NC2=NS(=O)(=O)c3ccccc32)sc2c1CCC(C(C)(C)C)C2 (centres undefined)	NR1D1 modulator 30 (no result: PP1 inh, PP5 primary, GASC-1 inh) | NR1D1 mod conf 19
CCOC(=O)c1ccc(/[N+]([O-])=C/c2ccccc2)cc1	none
Cc1ccc(-c2nc3ccc(Br)cn3c2Cc2cccc(Cl)c2)cc1	NR1D1 modulator 19 (no result: PP1 inh, PP5 primary, GASC-1 inh) | NR1D1 mod conf inactive
CCCC[C@H](C(=O)N(C)c1cccc(OC)c1)[C@@H](O)c1ccc(Cl)cc1	none (no result: PG9 binder, PP1 inh, PP5 primary, GASC-1 inh)
CC(=O)c1ccc(N2CCN(C(=S)Nc3cccc(F)c3)CC2)cc1	NR1D1 modulator 28.9 | NR1D1 mod conf 18.1
CC(C)CNC(=O)OCc1cn(Cc2cccc(F)c2)nn1	none (no result: PG9 binder, PP1 inh, PP5 primary, GASC-1 inh)
O=C1CSC(=Nc2ccc(Cl)cc2)N1Cc1ccco1	none
Cc1ccc2nsnc2c1NC(=O)Cc1ccc(Cl)cc1	NR1D1 modulator 50.8 | NR1D1 mod conf inactive
COc1ccc(Br)cc1C=NNC(=O)c1ccncc1	none (no result: PG9 binder, PP1 inh, PP5 primary, GASC-1 inh)
COc1cccc(-c2nnc(-c3ccc(C(F)(F)F)cc3)o2)c1	none
CCN(CC)CCN1C(=O)C(=O)/C(=C(/O)c2ccc(OC(C)C)cc2)C1c1cccs1 (centres undefined)	NR1D1 modulator 41 | NR1D1 mod conf 27
